Among the test systems are NCI-H23 lung; NCI-H226 lung; HOP-62 NSCLC; NCI-H460 lung; HOP-92 NSCLC; NCI-H522 lung; A549/ATCC NSCLC; 786-0 renal; COLO 205 colon; DU-145 prostate; K-562 leukemia; MALME-3M melanoma; MDA-MB-231 breast; RXF 393 renal; SF-268 CNS; SF-295 CNS; SF-539 CNS; UACC-257 melanoma; M14 melanoma.
Holding throughout (test): NCI-60 one-dose screen, 48 h (100 = growth as untreated, 0 = no growth, -100 = all killed)
What all share (details): 10 µM

Compounds without any hit were thinned out: in the full panel of roughly 83,000, 20% have a hit.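 Assay: single dose, 48 h. Readout: percent growth (0 = no net growth; negative = cell death). Active: <10.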 A number with no mark means an inactive call. Activity calls are given as the source filed them.

For the molecule `Clc1nc2ccc(Br)cc2cc1-c1nc2ccccc2[nH]1`, the growth was 90.6% in the experiment with NCI-H23 lung; 98.5% in the experiment on NCI-H226 lung; 81.3% in the experiment on HOP-62 NSCLC; 73.2% with NCI-H460 lung; 71.3% in the experiment on HOP-92 NSCLC; 53.1% in the experiment on NCI-H522 lung. Moreover, the growth in the experiment with A549/ATCC NSCLC is 17.2%; with 786-0 renal, 91%; in the experiment on COLO 205 colon, 107%; in the experiment with DU-145 prostate, 99.4%; with K-562 leukemia, 86.1%; in the experiment with MALME-3M melanoma, 97.2%. The growth in the experiment on MDA-MB-231 breast was 64.6%; in the experiment with RXF 393 renal, 10.6%; in the experiment with SF-268 CNS it was 59.3%; in the experiment with SF-295 CNS, 86.7%; with SF-539 CNS, 107%; with UACC-257 melanoma, 102%. For the same molecule, the growth in the experiment with M14 melanoma was 105%.
Take `COc1ccc(-c2n[nH]nc2-c2cc(OC)c3c(c2OC)OCO3)cc1`: the growth is 45.6% in the experiment with NCI-H23 lung; 75% with NCI-H226 lung; 36.1% in the experiment with HOP-62 NSCLC; 11.4% in the experiment on NCI-H460 lung; 8.78% (active) in the experiment on HOP-92 NSCLC; -12.8% (active) with NCI-H522 lung. Also, the growth was 33.3% in the experiment with A549/ATCC NSCLC; 65.6% in the experiment on 786-0 renal; 12.9% in the experiment on COLO 205 colon; 10.2% with DU-145 prostate; 10.7% in the experiment with K-562 leukemia; 61.7% in the experiment with MALME-3M melanoma. The growth was 32% in the experiment with MDA-MB-231 breast; -9.08% (active) in the experiment with RXF 393 renal; 48.8% in the experiment on SF-268 CNS; 4.67% (active) with SF-295 CNS; -2.99% (active) in the experiment with SF-539 CNS; 48% in the experiment on UACC-257 melanoma. Further, the growth in the experiment on M14 melanoma was 20.6%.
Consider `C=CCn1c(SCC(=O)Nc2ccc(C(=O)/C=C/c3ccc(Cl)cc3)cc2)nnc1-c1cc(-c2ccccc2)nc2ccccc12`, for which the growth in the experiment with NCI-H23 lung was 66.3%; with NCI-H226 lung, 73.6%; in the experiment with HOP-62 NSCLC, 86.1%; in the experiment with NCI-H460 lung it was 98.6%; with HOP-92 NSCLC, 91.5%; with NCI-H522 lung, 60.5%. Besides, the growth in the experiment with A549/ATCC NSCLC was 89.7%; in the experiment with 786-0 renal, 86.7%; in the experiment on COLO 205 colon, 99.5%; with DU-145 prostate it was 95.6%; in the experiment with K-562 leukemia, 27.6%; with MALME-3M melanoma, 87.1%. The growth was 58.3% in the experiment on MDA-MB-231 breast; 63.9% in the experiment with RXF 393 renal; 76% in the experiment with SF-268 CNS; 102% in the experiment on SF-295 CNS; 69.8% in the experiment on SF-539 CNS; 93.4% in the experiment with UACC-257 melanoma. Moreover, the growth in the experiment with M14 melanoma was 76.3%.
With `COc1cc2c(cc1NC(=O)C(Cl)Cl)-c1ccc(NC(=O)C(Cl)Cl)cc1C2`, the growth with NCI-H23 lung was 48.6%; in the experiment with NCI-H226 lung, 19.3%; with HOP-62 NSCLC it was -58.3% (active); in the experiment with NCI-H460 lung it was -51.6% (active); in the experiment with HOP-92 NSCLC, 40.2%; in the experiment on NCI-H522 lung, 82.5%. Also, the growth in the experiment on A549/ATCC NSCLC was -4.92% (active); in the experiment on 786-0 renal, 48.4%; in the experiment on COLO 205 colon it was -86.5% (active); in the experiment on DU-145 prostate, -68.4% (active); with K-562 leukemia, 20.7%; in the experiment with MALME-3M melanoma it was 115%. Further, the growth is -18% (active) in the experiment with MDA-MB-231 breast; -59.2% (active) with RXF 393 renal; -31.2% (active) in the experiment with SF-268 CNS; -12.8% (active) with SF-295 CNS; -14.9% (active) with SF-539 CNS; -13.1% (active) in the experiment with UACC-257 melanoma. The growth in the experiment with M14 melanoma is 69.8%.
`CCOC(=O)c1cc(C(=O)c2cc(OC)cc(OC)c2)n2ncc3ccccc3c12`: the growth in the experiment with NCI-H23 lung was 41.9%; with NCI-H226 lung, 59.1%; with HOP-62 NSCLC, 42.6%; in the experiment with NCI-H460 lung, 7.07% (active); in the experiment with HOP-92 NSCLC it was 32.4%; in the experiment with NCI-H522 lung, 2.64% (active). The growth was 17.9% in the experiment on A549/ATCC NSCLC; 5.34% (active) with 786-0 renal; 19.1% with COLO 205 colon; 46.4% with DU-145 prostate; 5.75% (active) in the experiment with K-562 leukemia; 41.9% in the experiment on MALME-3M melanoma. The growth in the experiment with MDA-MB-231 breast is 42.9%; in the experiment on RXF 393 renal, 29.1%; in the experiment on SF-268 CNS, 46.9%; with SF-295 CNS, 8.71% (active); in the experiment with SF-539 CNS, 11.5%; in the experiment on UACC-257 melanoma, 49%. Besides, the growth in the experiment with M14 melanoma was 15.7%.
For `Cc1c(O)c(=O)ccn1C1CCC(CC2CCC(n3ccc(=O)c(O)c3C)CC2)CC1` (configuration not stated), the growth with NCI-H23 lung was 39.5%; in the experiment with NCI-H226 lung it was 42.1%; with HOP-62 NSCLC, 36.2%; in the experiment with NCI-H460 lung, 12.5%; in the experiment on HOP-92 NSCLC, 51.8%; in the experiment with NCI-H522 lung, 31.3%. Moreover, the growth in the experiment with A549/ATCC NSCLC was 46.4%; with 786-0 renal, 46.5%; in the experiment with COLO 205 colon, 23.5%; in the experiment on DU-145 prostate, 39.6%; with K-562 leukemia it was 18.3%; in the experiment with MALME-3M melanoma, 63.8%. In addition, the growth was 43.4% in the experiment on MDA-MB-231 breast; 44.1% in the experiment on RXF 393 renal; 30.1% in the experiment with SF-268 CNS; 54.9% in the experiment with SF-295 CNS; 11.9% in the experiment with SF-539 CNS; 45.5% in the experiment with UACC-257 melanoma. Moreover, the growth in the experiment with M14 melanoma was 47.2%.
Take `Cc1cccc(N=Cc2ccccc2O)c1C`: the growth was 94.8% with NCI-H23 lung; 104% in the experiment on NCI-H226 lung; 103% with HOP-62 NSCLC; 114% with NCI-H460 lung; 97.3% in the experiment on HOP-92 NSCLC; 114% with NCI-H522 lung. For the same molecule, the growth in the experiment with A549/ATCC NSCLC is 88.2%; in the experiment on 786-0 renal it was 94.5%; in the experiment on COLO 205 colon it was 106%; in the experiment on DU-145 prostate it was 126%; in the experiment with K-562 leukemia, 98.3%; with MALME-3M melanoma it was 91.7%. In addition, the growth in the experiment with MDA-MB-231 breast is 102%; in the experiment on RXF 393 renal, 110%; in the experiment on SF-268 CNS, 116%; in the experiment on SF-295 CNS, 106%; with SF-539 CNS, 102%; in the experiment with UACC-257 melanoma, 94.6%. Further, the growth in the experiment with M14 melanoma was 105%.
As to `COc1cc(/C=C2\CCCC3=C2N=C2SC(C)=CN2C3c2cc(OC)c(OC)c(OC)c2)cc(OC)c1OC` (configuration not stated), the growth is -30.4% (active) in the experiment on NCI-H23 lung; -56.7% (active) with NCI-H226 lung; -19.6% (active) with HOP-62 NSCLC; 1.37% (active) with NCI-H460 lung; 55.4% in the experiment on HOP-92 NSCLC; -21.8% (active) with NCI-H522 lung. Besides, the growth in the experiment on A549/ATCC NSCLC is -23.4% (active); with 786-0 renal, -18.1% (active); in the experiment with COLO 205 colon, -71% (active); in the experiment on DU-145 prostate, -26.9% (active); in the experiment with K-562 leukemia, 20.4%; in the experiment on MALME-3M melanoma, 4.83% (active). Besides, the growth in the experiment with MDA-MB-231 breast was 18.9%; with RXF 393 renal it was -71.9% (active); in the experiment on SF-268 CNS it was 14.7%; with SF-295 CNS, 2.48% (active); with SF-539 CNS, 7.53% (active); with UACC-257 melanoma, -27% (active). Moreover, in the experiment on M14 melanoma, the growth was 2.47% (active).
